Some test systems named below: DU-145 prostate; K-562 leukemia; MALME-3M melanoma; MDA-MB-231 breast; RXF 393 renal; SF-268 CNS; SF-295 CNS; SF-539 CNS; UACC-257 melanoma; M14 melanoma.
Common to all, as to test: NCI-60 one-dose screen, 48 h (100 = growth as untreated, 0 = no growth, -100 = all killed)
Conditions in all cases: 10 µM unless noted

The panel holds about 83,000 compounds, 20% with a hit somewhere; the sample as a whole holds those more often.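 Percent growth is the endpoint: 0 to 100 indicates growth inhibition (40 means 60% inhibition), 0 means no net growth, and negative values indicate cell death.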 Unmarked numbers belong to inactive results. Activity calls are given as the source filed them. How the source made its calls: active means growth percent below 10; inactive means the rest.

13 compounds from PubChem BioAssay (NCI) can be followed below.

Regarding `COC1=CC(c2ccc[nH]2)=N/C1=C\c1[nH]c(C)c(C(=O)OCc2ccccc2)c1C`, the growth in the assay with DU-145 prostate was 12.1%; in the assay with K-562 leukemia, 2.63% (active); with MALME-3M melanoma, -76.7% (active); with MDA-MB-231 breast it was -65.1% (active); in the assay with RXF 393 renal, -18.1% (active); with SF-268 CNS, 0.9% (active). For the same compound, the growth in the assay on SF-295 CNS was -79.3% (active); with SF-539 CNS, -63.4% (active); in the assay with UACC-257 melanoma it was -57.5% (active); with M14 melanoma it was -73.9% (active).

For `Fc1ccc(-c2nn(-c3ccccc3)cc2-c2nc3ccccc3o2)cc1`, the growth was 90.1% with DU-145 prostate; 37.5% in the assay on K-562 leukemia; 63.6% with MALME-3M melanoma; 59.1% in the assay on MDA-MB-231 breast; 105% in the assay on RXF 393 renal; 58.5% with SF-268 CNS. Also, the growth with SF-295 CNS was 45.4%; with SF-539 CNS, 91.7%; in the assay with UACC-257 melanoma it was 102%; with M14 melanoma, 48.2%.

On to `CN1CCN(c2ccc(C(=O)Nc3cccc(C#Cc4cccc5[nH]nc(N)c45)c3)cc2C(F)(F)F)CC1`, for which the growth was -20.3% (active) with DU-145 prostate; -36.9% (active) in the assay on K-562 leukemia; -66.3% (active) in the assay with MALME-3M melanoma; -72.2% (active) in the assay with MDA-MB-231 breast; -25.4% (active) with RXF 393 renal; -1.07% (active) with SF-268 CNS. Moreover, the growth in the assay with SF-295 CNS is -58.5% (active); with SF-539 CNS, -82.7% (active); with UACC-257 melanoma it was -67.1% (active); with M14 melanoma, -69.5% (active).

As for `Cc1ccc(-c2nc3nc(-c4ccccc4)nc(N4CCNCC4)c3o2)cc1`, the growth is -86.8% (active) with DU-145 prostate; -71% (active) with K-562 leukemia; -80.4% (active) in the assay with MALME-3M melanoma; -79.3% (active) with MDA-MB-231 breast; -81.2% (active) with RXF 393 renal; -67.2% (active) in the assay on SF-268 CNS. The growth with SF-295 CNS was -83.2% (active); in the assay with SF-539 CNS, -93.4% (active); with UACC-257 melanoma, -89.2% (active); in the assay with M14 melanoma, -84.7% (active).

On to `CO/N=C(/C)c1ccc(NC(=O)CSc2nnc(-c3ccncc3)n2-c2ccccc2)cc1`, for which the growth with DU-145 prostate is 52%; in the assay with K-562 leukemia it was 91.6%; with MALME-3M melanoma, 32.2%; in the assay with MDA-MB-231 breast, 42.7%; in the assay on RXF 393 renal, 4.02% (active); in the assay with SF-268 CNS, 13.4%. The growth in the assay with SF-295 CNS is 33%; with SF-539 CNS, -31.2% (active); in the assay on UACC-257 melanoma, 50.6%; in the assay on M14 melanoma, 74.8%.

With `COC1C[C@H](O[C@@H]2C[C@H](O[C@@H]3C[C@H](O[C@@H]4C(=O)c5c(cc6cc(O[C@H]7C[C@@H](O[C@H]8C[C@@H](O)[C@H](O)C(C)O8)[C@H](O)C(C)O7)c(C)c(O)c6c5O)C[C@H]4C(OC)C(=O)[C@@H](O)[C@@H](C)O)OC(C)[C@H]3O)OC(C)[C@@H]2O)OC(C)[C@@H]1O` (stereo not given in full), the growth was 14% in the assay with DU-145 prostate; 4.88% (active) with K-562 leukemia; -59.4% (active) with MALME-3M melanoma; -7.44% (active) with MDA-MB-231 breast; -50.9% (active) in the assay with RXF 393 renal; 18.3% in the assay with SF-268 CNS. In addition, the growth in the assay with SF-295 CNS is 7.37% (active); in the assay with SF-539 CNS it was -8.29% (active); in the assay with UACC-257 melanoma, -37.3% (active); in the assay on M14 melanoma, -22.7% (active).

Regarding `C=C(C)[C@@H]1CC[C@]2(C(=O)NCC#CCN3CCN(C)CC3)CC[C@]3(C)[C@H](CC[C@@H]4[C@@](C)(CCC#N)[C@H](C(=C)C)CC[C@]43C)[C@@H]12`, the growth in the assay on DU-145 prostate is 57.5%; in the assay with K-562 leukemia it was 2.05% (active); in the assay on MALME-3M melanoma, 56.9%; in the assay with MDA-MB-231 breast it was 42.1%; in the assay with RXF 393 renal, 39.8%; in the assay on SF-268 CNS, 62.4%. Besides, the growth with SF-295 CNS is 94.2%; with SF-539 CNS, 66%; in the assay with UACC-257 melanoma, 56.7%; with M14 melanoma, 5.09% (active).

`O=C(Cn1c(=O)sc2nc3ccccc3nc21)Nc1ncc(Cc2cccc(Cl)c2Cl)s1`: the growth was 112% with DU-145 prostate; 102% in the assay with K-562 leukemia; 117% with MALME-3M melanoma; 90.6% in the assay with MDA-MB-231 breast; 109% in the assay with RXF 393 renal; 94.4% in the assay with SF-268 CNS. In addition, the growth is 102% in the assay with SF-295 CNS, 98.7% with SF-539 CNS, 107% with UACC-257 melanoma and 100% with M14 melanoma.

Turning to `C#Cc1ccc(NC(=O)c2ccc(/C=C/C(=O)c3nccn3C)cc2)cc1`, the growth is -86.8% (active) in the assay with DU-145 prostate; 1.98% (active) in the assay on K-562 leukemia; -38.4% (active) in the assay on MALME-3M melanoma; -55.7% (active) in the assay with MDA-MB-231 breast; -86.3% (active) with RXF 393 renal; -28.9% (active) in the assay on SF-268 CNS. The growth was -91.2% (active) with SF-295 CNS, -96.7% (active) in the assay on SF-539 CNS, -19.6% (active) with UACC-257 melanoma and -69.8% (active) with M14 melanoma.

As for `Oc1c(Cl)cc(Cl)cc1/C=N/Nc1nnc(N/N=C/c2cc(Cl)cc(Cl)c2O)c2ccccc12`, the growth with DU-145 prostate is 21.8%; with K-562 leukemia, 9.41% (active); in the assay with MALME-3M melanoma it was 10.4%; in the assay on MDA-MB-231 breast, 21.3%; with RXF 393 renal, -16.3% (active); with SF-268 CNS, 6.61% (active). Besides, the growth with SF-295 CNS was -1.51% (active); in the assay with SF-539 CNS it was -17.7% (active); in the assay on UACC-257 melanoma, 38.5%; with M14 melanoma it was 5.83% (active).

As to `O=c1c2cc(-c3ccccc3)sc2nc2sc(-c3ccccc3)nn12`, the growth in the assay on DU-145 prostate was 103%; in the assay on K-562 leukemia, 93.8%; in the assay with MALME-3M melanoma, 94.1%; in the assay on MDA-MB-231 breast, 110%; with RXF 393 renal, 93.2%; with SF-268 CNS, 100%. Also, the growth is 98.8% in the assay with SF-295 CNS, 107% in the assay with SF-539 CNS, 90.9% in the assay on UACC-257 melanoma and 97.9% in the assay on M14 melanoma.

As for `CC1(C)CC[C@]2(C(=O)O)CC[C@]3(C)C(=CC[C@@H]4[C@@]5(C)C/C(=C/O)C(=O)C(C)(C)[C@@H]5CC[C@]43C)[C@@H]2C1`, the growth was 85.2% with DU-145 prostate; 32.2% in the assay with K-562 leukemia; 89.9% with MALME-3M melanoma; 111% in the assay on MDA-MB-231 breast; 93.7% in the assay with RXF 393 renal; 57.2% with SF-268 CNS. Besides, the growth is 79.9% in the assay on SF-295 CNS, 29.2% in the assay on SF-539 CNS, 91.6% in the assay with UACC-257 melanoma and 79.1% with M14 melanoma.

On to `Fc1ccc2[nH]cc(-c3nonc3-c3c[nH]c4ccc(Br)cc34)c2c1`, for which the growth in the assay on DU-145 prostate was 42%; in the assay with K-562 leukemia, 4.21% (active); in the assay on MALME-3M melanoma, 21.2%; in the assay with MDA-MB-231 breast, -20.2% (active); with RXF 393 renal, 77.3%; in the assay with SF-268 CNS, 38.2%. The growth with SF-295 CNS was 9.73% (active); in the assay on SF-539 CNS it was 16.7%; in the assay with UACC-257 melanoma, 42.7%; with M14 melanoma, -5.26% (active).
